Where “and” joins values, the source holds several entries; their conditions need not be identical. Identical values can stand only once. Records with an inconclusive call do not appear. Calls of active or inactive are those of the source. Calls follow the shape of the dose curve; as a rule, active = well fitted cell-killing curve with a large enough effect in the repeat runs; inconclusive = weak or mixed curves, or effect the other way; inactive = no such curve, though single readings can be large or run the other way.
assay: qHTS assay to identify small molecule agonists of the estrogen receptor alpha (ER-alpha) signaling pathway in the presence of an antagonist - cell viability counter screen (AID 1259386); conditions: VM7Luc4E2 viability, CellTiter-Fluor fluorescence, 22 h; series mostly up to 92.4 µM; activity change, negative = cytotoxicity: at the top concentration;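 also: cells exposed to compounds for 22 h at 37 °C before the viability read; nearly all actives have a fitted effect of over 30% in size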
In short: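 In this counter screen, compound effects on VM7Luc4E2 viability were tested in the presence of the antagonist ICI-182,780 at 10.0nM final. Compounds were dosed at 15 concentrations, exposure lasted 22hr, and the CellTiter-Fluor signal was read.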
% is scaled to controls: 0 for no effect and ±100 for the full control effect; potency is read from the fitted curve at half-maximal effect.

Compound	activity change, negative = cytotoxicity	Potency
O=C(Cl)OCCOCCOC(=O)Cl	-2.66% (inactive)	–
COc1ccc(C(O)(c2cncnc2)C2CC2)cc1 (centres undefined)	2.08% (inactive)	–
CC(=O)OC(c1ccccc1)C(Cl)(Cl)Cl (centres undefined)	-6.63% (inactive)	–
CCCC[N+]1(C)[C@@H]2CC(OC(=O)[C@H](CO)c3ccccc3)C[C@H]1[C@@H]1O[C@@H]12 (some centres undefined)	1.17% [at 42.5 µM] (inactive)	–
O=C(N/N=C/c1ccc([N+](=O)[O-])o1)c1cc([N+](=O)[O-])cc([N+](=O)[O-])c1O	–	21.1 µM (active)
CC(C)OC(=O)Cc1ccccc1	3.4% (inactive)	–
C=CCSSCC=C	-0.183% (inactive)	–
CCCC1CCCCN1 (centres undefined)	2.17% [at 42.5 µM] (inactive)	–
c1ccc2c(c1)-c1cccc3cccc-2c13	–	inactive
CN1CC[C@]23c4c5ccc(O)c4O[C@H]2[C@@H](O)CC[C@H]3[C@H]1C5	-11.4% (inactive)	–
C[C@@H]1C[C@@H]([C@H](O)CC2CC(=O)NC(=O)C2)C(=O)[C@@H](C)C1	–	inactive
C=CCN1C[C@H](C)N([C@H](c2ccc(C(=O)N(CC)CC)cc2)c2cccc(OC)c2)C[C@H]1C	-1.02% [at 42.5 µM] (inactive)	–
CNC(=O)Oc1cccc(N=CN(C)C)c1	-3.1% (inactive)	–
O=C(NCNC(=O)NC1C(=O)NC(=O)N1CO)NC1C(=O)NC(=O)N1CO (centres undefined)	1.88% (inactive)	–
COCc1cnc(C2=NC(C)(C(C)C)C(=O)N2)c(C(=O)O)c1 (centres undefined)	0.592% (inactive)	–
C=CCOCC1CO1 (centres undefined)	-1.88% (inactive)	–
CCC1(C2=NCCN2)Cc2ccccc2O1 (centres undefined)	0.897% [at 42.5 µM] (inactive)	–
Cc1cccc(C)c1NC1=NCCCS1	-4.97% [at 42.5 µM] (inactive)	–
CN1C[C@H](C(=O)N[C@]2(C)O[C@@]3(O)[C@@H]4CCCN4C(=O)[C@H](Cc4ccccc4)N3C2=O)C=C2c3cccc4[nH]cc(c34)C[C@H]21	–	24.4 µM (active) and 20.2 µM (active)
NC(=O)CF	4.19% (inactive)	–

Compound	activity change, negative = cytotoxicity	Potency
C[C@H]1[C@@H]2Cc3ccc(O)cc3[C@@]1(C)CCN2C	-10.8% [at 240 µM] (inactive)	–
CCOC(C(=O)OCCN(C)C)(c1ccccc1)c1ccccc1	-2.32% [at 42.5 µM] (inactive)	–
Oc1cccc(Cl)c1	-0.159% (inactive)	–
Nc1ccc2c(c1)Cc1ccccc1-2	2.32% (inactive)	–
CCCSP(=S)(OCC)Oc1ccc(SC)cc1 (centres undefined)	-0.871% (inactive)	–
CCOc1cccc(C2(N3CCN(c4ccccc4)CC3)CCC(C)CC2)c1 (centres undefined)	-0.948% (inactive)	–
O=C(NC(=O)c1cc(F)c(F)cc1Cl)Nc1cc(F)ccc1N1CCC(C(=O)O)CC1	6.24% [at 42.5 µM] (inactive)	–
CN1CC[C@]23c4c5ccc(O)c4O[C@H]2[C@@H](O)C=C[C@H]3[C@H]1C5	-6.38% (inactive)	–
O=C(O)C(Cl)(Cl)Br	3.36% (inactive)	–
O=CC=O	0.913% (inactive)	–
CCOC(=O)c1cncn1C(C)c1ccccc1 (centres undefined)	0.355% [at 42.5 µM] (inactive)	–
CC(C)(C#N)C(C)(C)C#N	-0.206% (inactive)	–
N#CC(C#N)=Cc1ccc(O)c(O)c1	6.64% [at 42.5 µM] (inactive)	–
O=C(Cc1ccccc1)c1ccccc1	3.6% (inactive)	–
O=C1CC[C@@]2(O)[C@H]3Cc4ccc(O)c5c4[C@@]2(CCN3CC2CC2)[C@H]1O5	0.249% [at 42.5 µM] (inactive)	–
CC[N+]1(CCOC(=O)C(O)(c2ccccc2)c2ccccc2)CCCCC1	7.1% [at 42.5 µM] (inactive)	–
O=C(O)COc1cc(Cl)c(Cl)cc1Cl	–	inactive
OCCCl	2.72% (inactive)	–
CCCCNC(=O)OCC#CI	-6.94% (inactive)	–
